Laboratory results as given in PubChem BioAssay (Tox21).
Where “and” joins values, the source holds several entries; their conditions need not be identical. Equal entries are not always repeated. Inconclusive results are not listed. A call without a number means that no potency is given here. Calls of active or inactive are those of the source. Unless noted, calls follow the shape of the dose curve; as a rule, active = well fitted curve in the direction sought with a large enough effect in the repeat runs; inconclusive = weak or mixed curves; inactive = no such curve, though single readings can be large; an effect the other way counts as inactive or inconclusive.

Experiments:
[1] = qHTS assay to identify small molecule agonists of the vitamin D receptor (VDR) signaling pathway - cell viability counter screen (AID 743224); also: series mostly up to about 63 µM; nearly all actives have a fitted effect of over 50% in size
Method in brief: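 In parallel with the bla FRET readout, cytotoxicity toward VDR-bla cells after 16 h compound exposure was assessed by CellTiter-Glo, with luminescence recorded after a 30 min room-temperature incubation.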

[2] = qHTS assay to identify small molecule antagonists of the vitamin D receptor (VDR) signaling pathway - cell viability counter screen (AID 743225); also: nearly all actives have a fitted effect of over 50% in size
Method in brief: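 Same-well multiplex: following 16 h treatment of HEK 293T cells carrying a UAS-driven beta-lactamase reporter with compound and agonist (3 nM final), and a 2 h FRET substrate step, CellTiter-Glo was added and luminescence read after 30 min.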

[3] = qHTS assay to identify small molecule agonists of the NFkB signaling pathway (AID 1159509; active = well fitted curve in the direction sought with a large enough effect in the signal ratio in the repeat runs, not every such curve was filed as active; the % refers to the signal ratio; also: series mostly up to about 61 µM)
Method in brief: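 Beta-lactamase reporter assay run in quantitative high-throughput format on an NF-kB-responsive ME-180 line, with 5 hr compound treatment and a FRET-based blue/green fluorescence readout.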

[4] = qHTS assay to identify small molecule agonists of the NFkB signaling pathway - cell viability counter screen (AID 1159515; calls by dose curve; also: series mostly up to about 61 µM; nearly all actives have a fitted effect of over 55% in size)
Method in brief: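 Plate 2,000 NFkB-bla ME-180 cells/well; incubate overnight. Add compounds, 5 hr at 37 C. Add FRET substrate, 1.5 hr RT. Add CellTiter-Glo, 30 min RT; read luminescence.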

[5] = qHTS assay to identify small molecule agonists of the endoplasmic reticulum stress response signaling pathway (AID 1159516; active = well fitted activation curve with a large enough effect in the signal ratio in the repeat runs, not every such curve was filed as active; the % refers to the signal ratio)
Method in brief: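 Beta-lactamase expression from the ER stress response element in HeLa reporter cells is quantified with the LiveBLAzer B/G FRET substrate, read at 405 nm excitation after 2 hr at room temperature, following 5 hr compound treatment at 37 C.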

[6] = qHTS assay to identify small molecule agonists of the endoplasmic reticulum stress response signaling pathway - cell viability counter screen (AID 1159517; calls by dose curve; also: series mostly up to about 61 µM; nearly all actives have a fitted effect of over 50% in size)
Method in brief: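 After overnight attachment, ESRE-bla HeLa cells were treated with Tox21 library compounds for 5 hr. CellTiter-Glo luminescence, read 30 min post-addition at room temperature, reported viability.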

[7] = qHTS assay to identify small molecule antagonists of the retinoid-related orphan receptor gamma (ROR-gamma) signaling pathway - cell viability counter screen (AID 1159520); also: nearly all actives have a fitted effect of over 50% in size
Method in brief: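 Cytotoxicity was read from cellular ATP (CellTiter-Glo luminescence) after 16 hr at 37 C with 1 uM doxycycline induction. The inducer was added 2 hr after compound transfer to Tet-on ROR gamma CHO cells.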

[8] = molecular target: Nuclear receptor ROR-gamma (Homo sapiens) (UniProt P51449); assay: qHTS assay to identify small molecule antagonists of the retinoid-related orphan receptor gamma (ROR-gamma) signaling pathway (AID 1159521; also: nearly all actives have a fitted effect of over 50% in size; also: potency is read from the fitted curve at half-maximal effect)
Method in brief: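 Inducible-expression reporter assay: doxycycline (1 uM final) switched on RORγ in CHO cells bearing a ROR response element-luciferase construct, with test compounds present from 2 h beforehand. Decreased luminescence after 16 h defined antagonist activity.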

[9] = qHTS assay to identify small molecule agonists of the AP-1 signaling pathway - cell viability counter screen (AID 1159525; calls by dose curve; also: nearly all actives have a fitted effect of over 55% in size)
Method in brief: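 Intracellular ATP by Cell Titer Glo luminescence (30 min, RT) in the same ME-180 AP-1-bla wells after the 5 h compound exposure at 37 °C. Normalised to tetra n-octyl ammonium bromide and DMSO controls.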

[10] = qHTS assay to identify small molecule agonists of the AP-1 signaling pathway (AID 1159526; calls by dose curve)
[11] = molecular target: Retinoic acid receptor RXR-alpha (Homo sapiens) (UniProt P19793); assay: qHTS assay to identify small molecule agonists of the RXR signaling pathway (AID 1159527; calls by dose curve; also: nearly all actives have a fitted effect of over 35% in size)
Chain of Retinoic acid receptor RXR-alpha (Homo sapiens) (P19793 whole entry, looked up): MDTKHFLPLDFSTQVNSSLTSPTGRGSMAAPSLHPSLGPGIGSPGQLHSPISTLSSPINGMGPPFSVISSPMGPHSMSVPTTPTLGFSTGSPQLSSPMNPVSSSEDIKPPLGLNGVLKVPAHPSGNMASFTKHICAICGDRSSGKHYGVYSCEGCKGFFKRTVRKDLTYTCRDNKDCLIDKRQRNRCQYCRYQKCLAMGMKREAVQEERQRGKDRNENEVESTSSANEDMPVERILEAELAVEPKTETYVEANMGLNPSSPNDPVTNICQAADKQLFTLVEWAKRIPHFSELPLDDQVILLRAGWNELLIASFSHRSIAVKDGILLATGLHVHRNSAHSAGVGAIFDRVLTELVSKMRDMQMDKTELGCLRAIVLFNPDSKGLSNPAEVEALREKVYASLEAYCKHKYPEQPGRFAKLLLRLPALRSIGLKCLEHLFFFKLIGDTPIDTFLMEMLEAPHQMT
Method in brief: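 Compounds in DMSO were added to RXR-alpha-UAS-bla HEK 293T cells kept in 2% charcoal-stripped serum, and incubated 16 hr at 37 C with 5% CO2. Reporter signal came from a 2 hr B/G FRET substrate step.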

[12] = qHTS assay to identify small molecule agonists of the RXR signaling pathway - cell viability counter screen (AID 1159529)
Method in brief: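 Counter screen: CellTiter-Glo luminescence. Cells: RXR-alpha-UAS-bla HEK 293T. Medium: 2% charcoal-stripped FBS. Treatment: 16 h, 37 C. Reagent incubation: 30 min, RT.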

[13] = qHTS assay to identify small molecule antagonists of the retinoid acid receptor (RAR) signaling pathway - cell viability counter screen (AID 1159551); also: nearly all actives have a fitted effect of over 35% in size
Method in brief: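 Viability of C3RL4 cells is quantified from ATP by luminescence after 6 h treatment at 37 C with compounds and 1 uM retinol.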

[14] = qHTS assay to identify small molecule antagonists of the retinoic acid receptor (RAR) signaling pathway (AID 1159552; also: nearly all actives have a fitted effect of over 50% in size)
Method in brief: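 Antagonism of retinol-induced RARE reporter activity was measured in C3RL4 cells. Exposure to compounds and 1 uM final retinol lasted 6 hr at 37 C, with luminescence as endpoint.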

[15] = qHTS assay to identify small molecule agonists of the retinoic acid receptor (RAR) signaling pathway (AID 1159553); also: potency is read from the fitted curve at half-maximal effect
Method in brief: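 Compounds dissolved in DMSO were pinned onto C3RL4 cells seeded the previous day, and plates were held 6 hr at 37 C. RARE-driven luciferase output was then read by luminescence.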

[16] = qHTS assay to identify small molecule antagonists of the estrogen related receptor (ERR) signaling pathway - cell viability counter screen (AID 1224818);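 also: series mostly up to about 46 µM; viability measured after 17.5 h of compound exposure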
Method in brief: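 Cytotoxicity check run alongside the ERR antagonist screen: cells exposed to test compounds 17.5 h at 37 C, viability taken as CellTiter-Fluor fluorescence intensity.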

[17] = qHTS assay to identify small molecule antagonists of the estrogen related receptor signaling pathway with the pleiotropic PPARgamma coactivator (PGC) cell viability counter screen (AID 1224822;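 also: series mostly up to about 46 µM; viability read after 17.5 h compound exposure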)
Method in brief: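 Viable cell signal (CellTiter-Fluor, 30 min, 37 C/5% CO2) was measured in PGC/ERR cells after a 17.5 h compound incubation.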

[18] = qHTS assay to identify small molecule antagonists of the estrogen related receptor (ERR) signaling pathway (AID 1224819)
Method in brief: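 ERR reporter cells were plated at 2,000 cells/well and left 6 h at 37 C/5% CO2 before pin-tool transfer of compounds in DMSO. After 18 h at 37 C, One-Glo was added and luminescence was read 30 min later at room temperature.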

[19] = qHTS assay to identify small molecule agonists of the estrogen related receptor (ERR) signaling pathway (AID 1224820)
Method in brief: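 Following a 6 h settling period, 2,000 ERR cells per well receive DMSO-dissolved compounds by pin tool and incubate 18 h at 37 C; agonist activity is scored from One-Glo luminescence read 30 min post-addition.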

[20] = test system: estrogen-related receptor alpha (ERRalpha) with PGC-1alpha coactivator, human; assay: qHTS assay to identify small molecule antagonists of the estrogen related receptor signaling pathway with the pleiotropic PPARgamma coactivator (PGC) (AID 1224821; calls by dose curve)
Method in brief: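 Screening used NTP's PGC/ERR cells, dosed via pin tool with compound in DMSO alongside positive and negative controls. After 18 h at 37 C, One-Glo reagent sat 30 min at room temperature before luminescence detection.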

SMILES | Potency [1] | Potency [2] | outcome [3] | outcome [4] | outcome [5] | outcome [6] | outcome [7] | Potency [8] | Potency [9] | outcome [10] | Potency [11] | Potency [12] | outcome [13] | Potency [14] | Potency [15] | outcome [16] | outcome [17] | outcome [18] | outcome [19] | outcome [20]
COC(=O)CC(C)=O | inactive | inactive | inactive | inactive | inactive | inactive | inactive | inactive | inactive | inactive | inactive | inactive | inactive | inactive | – | – | – | – | – | –
c1ccc(CC2=NCCN2)cc1 | inactive | inactive | inactive | inactive | inactive | inactive | inactive | inactive | inactive | inactive | inactive | inactive | inactive | inactive | – | – | – | – | – | –
CCSC(=O)N(CC(C)C)CC(C)C | inactive | inactive | inactive | inactive | inactive | inactive | inactive | inactive | inactive | inactive | inactive | inactive | inactive | – | inactive | – | – | – | – | –
NC(=O)COCCN1CCN(C(c2ccccc2)c2ccc(Cl)cc2)CC1 (stereo not drawn) | inactive | inactive | inactive | inactive | inactive | inactive | inactive | 2660 nM (active) | inactive | inactive | inactive | inactive | inactive | – | – | – | – | – | – | –
CC(=O)Nc1c(I)cc(I)c(C(=O)O)c1I | inactive | inactive | inactive | inactive | inactive | inactive | inactive | inactive | inactive | inactive | inactive | inactive | inactive | inactive | – | – | – | – | – | –
O=C1CCCN1C1CCCCC1 | inactive | – | inactive | inactive | inactive | inactive | inactive | inactive | inactive | inactive | inactive | inactive | inactive | – | inactive | – | – | – | – | –
Cc1c(O)cccc1O | inactive | inactive | inactive | inactive | inactive | inactive | inactive | inactive | inactive | inactive | inactive | inactive | inactive | – | inactive | – | – | – | – | –
OCCCC1CCCCC1 | inactive | – | inactive | inactive | inactive | inactive | inactive | inactive | inactive | inactive | inactive | inactive | inactive | – | inactive | – | – | – | – | –
C[N+](C)(C)CC(O)CC(=O)[O-] (stereo not drawn) | inactive | inactive | inactive | inactive | inactive | inactive | inactive | inactive | inactive | inactive | inactive | inactive | inactive | – | inactive | – | – | – | – | –
O=c1cc(-c2ccccc2)oc2ccccc12 | inactive | inactive | inactive | inactive | inactive | inactive | inactive | – | inactive | inactive | – | inactive | inactive | inactive | 3.44 µM (active) and 858 nM (active) | inactive | inactive | – | – | –
Cc1ccc(=O)n(-c2ccccc2)c1 | inactive | – | inactive | inactive | – | inactive | inactive | inactive | inactive | inactive | inactive | inactive | inactive | inactive | inactive | inactive | inactive | inactive | inactive | inactive
CCCc1cc(C(N)=S)ccn1 | inactive | inactive | inactive | inactive | inactive | inactive | inactive | inactive | inactive | inactive | – | inactive | inactive | inactive | inactive | – | – | – | – | –
CO[C@]12C[C@@H](COC(=O)c3cncc(Br)c3)CN(C)[C@@H]1Cc1cn(C)c3cccc2c13 | inactive | inactive | inactive | inactive | inactive | inactive | inactive | inactive | inactive | inactive | – | inactive | inactive | inactive | – | – | – | – | – | –
